WRN helicase inh = WRN helicase (human) inhibition; 0.46% of 360,000 active; Potency, µM (titrated, usually from 114 µM), inactives show at the highest dose activity change, negative = inhibition, usual class: inhibitors; Q14191; AID 651768; WRN helicase unwinding, fluorescent forked duplex, kinetic; further: on the % scale 0 is the no-effect control and ±100 the full control effect; nearly all actives have a fitted effect of over 55% in size
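Screening of the MLSMR collection measured strand separation of a quenched forked DNA duplex (100 nM) by 20 nM WRN with 2 mM ATP, all final. Compounds were preincubated with enzyme 15 min at room temperature.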
FEN1 inhibitor = inhibitors of human flap endonuclease 1; Recombinant FEN1 flap cleavage, fluorescence, 15 min; Potency, µM (highest dose often 114 µM), inactives show at the top dose activity change, negative = inhibition, hits mostly inhibitors; 0.35% of 390,000 active; AID 588795; further: on the % scale 0 is the no-effect control and ±100 the full control effect; nearly all actives have a fitted effect of over 65% in size
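With each library titrated from low to high concentration, compounds met 10 nM FEN1 for 15 min at room temperature before 50 nM substrate was added; readings at 0 and 15 min fed four-parameter Hill curve fits.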
Pol eta inh-1 = DNA polymerase eta (human) inhibition. recombinant Pol eta, fluorescent DNA replication assay. Potency, µM (top dose mostly 114 µM), inactives show at the top dose activity change, negative = inhibition, actives largely listed as inhibitors. Q9Y253. 1.2% of 390,000 active; further: on the % scale 0 is the no-effect control and ±100 the full control effect
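Fluorescent replication assay: 50 nM final substrate added after a 15 min room-temperature compound preincubation with 10 nM enzyme. Signal taken at 0 min and again at 10 min.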
POLB inh = inhibitors of human DNA polymerase beta | Potency, µM (highest dose often 114 µM), inactives show at the highest dose activity change, negative = inhibition, usual class: inhibitors | Pol beta primer extension/strand displacement, fluorescence kinetic | 1.3% of 340,000 active | P06746; further: on the % scale 0 is the no-effect control and ±100 the full control effect
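10 nM enzyme + cpd, 15 min RT; start with substrate 50 nM final; read 0 min and after 10 min RT. Corrected, normalized data; 4-parameter Hill curve fit.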
Pol kappa inh-1 = DNA polymerase kappa (human) inhibition; Q9UBT6; purified Pol kappa, fluorescent DNA synthesis assay, 10 min; Potency, µM (doses to about 107 µM), for the others: top-dose activity, negative = inhibition, hits mostly inhibitors; 0.53% of 400,000 active; further: on the % scale 0 is the no-effect control and ±100 the full control effect
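10 nM Pol kappa was preincubated with compounds for 15 min at room temperature. Reaction started with 50 nM (final) substrate. Fluorescence read kinetically at 0 and 10 min.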
Pol iota inh = DNA polymerase iota (human) inhibition | Pol iota fluorescent replication assay, 10 min | Potency, µM (doses to about 115 µM), without a hit: at the top dose activity, negative = inhibition, usual class: inhibitors | 1% of 390,000 active | AID 588590
Target sequence (Q9UNA4 whole entry, looked up): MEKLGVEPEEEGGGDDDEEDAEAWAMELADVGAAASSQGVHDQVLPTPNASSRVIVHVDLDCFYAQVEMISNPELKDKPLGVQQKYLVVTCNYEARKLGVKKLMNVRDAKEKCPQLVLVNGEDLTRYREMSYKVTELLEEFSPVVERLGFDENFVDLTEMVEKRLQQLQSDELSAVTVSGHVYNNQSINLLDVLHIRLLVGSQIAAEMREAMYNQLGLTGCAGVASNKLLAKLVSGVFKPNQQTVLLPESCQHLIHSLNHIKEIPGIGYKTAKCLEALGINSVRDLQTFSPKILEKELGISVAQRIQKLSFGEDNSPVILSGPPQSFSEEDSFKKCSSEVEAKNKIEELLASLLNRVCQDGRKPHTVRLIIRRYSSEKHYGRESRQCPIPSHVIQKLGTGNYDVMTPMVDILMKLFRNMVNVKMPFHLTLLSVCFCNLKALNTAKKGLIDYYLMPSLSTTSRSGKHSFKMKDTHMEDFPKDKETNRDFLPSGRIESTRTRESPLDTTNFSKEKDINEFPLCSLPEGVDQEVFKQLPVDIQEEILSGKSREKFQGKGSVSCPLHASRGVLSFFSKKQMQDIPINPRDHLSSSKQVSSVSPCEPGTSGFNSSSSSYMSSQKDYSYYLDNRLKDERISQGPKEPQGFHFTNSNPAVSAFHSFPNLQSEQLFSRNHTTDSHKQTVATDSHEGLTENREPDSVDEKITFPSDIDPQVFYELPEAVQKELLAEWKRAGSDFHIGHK
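Fluorescent replication assay read twice, at 0 min and 10 min after adding 50 nM (final) substrate. Enzyme (10 nM) and compounds were first incubated 15 min at room temperature; enzyme-free buffer wells were negative controls.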
PGK validate = blocks T. brucei phosphoglycerate kinase | shares compounds with Pol kappa inh-1 | 79% of 500 active | TbPGK coupled GAPDH assay, Kinase-Glo luminescence | Potency, µM (highest dose often 57.5 µM), inactives show at the top dose activity change, negative = inhibition, most hits filed as inhibitors; further: on the % scale 0 is the no-effect control and ±100 the full control effect; nearly all actives have a fitted effect of over 65% in size
POLI cherry-pick = Inhibitors of human DNA polymerase iota, confirmation; shares compounds with Pol kappa inh-1; Pol iota primer extension, TAMRA/BHQ fluorescence; Potency, µM, most hits filed as inhibitors; 77% of 1,500 active; AID 720496
Pol kappa inh-2 = confirmation of human DNA polymerase kappa inhibitors. shares compounds with Pol eta inh-1. purified Pol-kappa, fluorescent strand-displacement substrate. Potency, µM, most hits filed as inhibitors. 76% of 920 active. AID 720501
Pol eta inh-2 = Pol eta (human) inhibition, cherry-pick confirmation. Pol eta primer extension, TAMRA/BHQ fluorescence, 10 min. shares compounds with Pol eta inh-1. 64% of 2,600 active. Potency, µM, hits mostly inhibitors
* = called active by the depositor; [ ] = another dose, or the depositor's remark. Sampled rows, rich in hits. Any-hit rate of the full collection: about 2.4%. The call rests on the fitted dose curve; in most records, active means well fitted curve in the direction sought with a large enough effect; inconclusive means small, poorly fitted or top-dose-only effect, or another doubt; inactive means no such curve, though single readings can be large; an effect the other way counts as inactive or inconclusive. Potency means the concentration at half of the fitted maximal effect.

What do the screens show for `CC(=C\C(=O)O)/C(=C/c1ccc(C)o1)C(=O)O`?
WRN helicase inh: -18%[11.6 µM]; FEN1 inhibitor: 7%; Pol eta inh-1: 7.9µM*; POLB inh: 20µM*; Pol kappa inh-1: inconclusive; Pol iota inh: inconclusive; POLI cherry-pick: 34*; Pol eta inh-2: 21*

How did CC(C)[C@H](NC(=O)[C@H](CCCCN)NC(=O)[C@@H](NC(=O)[C@@H]1CCCN1C(=O)[C@H](CCCN=C(N)N)NC(=O)[C@H](CCCN=C(N)N)NC(=O)[C@H](CCCCN)NC(=O)[C@H](CCCCN)NC(=O)CNC(=O)[C@@H](NC(=O)[C@@H]1CCCN1C(=O)[C@@H](N)CCCCN)C(C)C)C(C)C)C(=O)N[C@@H](Cc1ccc(O)cc1)C(=O)N1CCC[C@H]1C(=O)O do in these assays?
Pol kappa inh-1: 13%[60.1 µM]

How did O=c1cc(-c2ccccc2Cl)oc2c([N+](=O)[O-])ccc(O)c12 do in these assays?
Pol kappa inh-1: -7%

How did O=C(CCS(=O)(=O)c1ccc(Br)cc1)NCCc1ccccc1 do in these assays?
WRN helicase inh: inconclusive; FEN1 inhibitor: -3%; Pol eta inh-1: 20µM*; POLB inh: inconclusive; Pol kappa inh-1: inconclusive; Pol iota inh: 50µM*; POLI cherry-pick: inconclusive; Pol kappa inh-2: 17*; Pol eta inh-2: 48*

Results for CCOC(=O)C(C(=O)OCC)N(Cc1cc(OC)ccc1OC)C(=O)C1CC(CO[Si](C)(C)C(C)(C)C)=CN1C(=O)OC(C)(C)C (stereo unspecified) ?
FEN1 inhibitor: -11%; Pol kappa inh-1: -12%; Pol iota inh: -5%

What do the screens show for `CC(C)C1=CC2=CC[C@@H]3[C@](C)(CCC[C@@]3(C)C(=O)O)[C@H]2CC1`?
Pol kappa inh-1: -4%[60.1 µM]

Results for Cc1ccc(C(=O)O)cc1-c1ccc(/C=C2\SC(=O)N(CC(=O)Nc3ccccc3)C2=O)o1 ?
WRN helicase inh: inconclusive; FEN1 inhibitor: 50µM*; Pol eta inh-1: 18µM*; POLB inh: inconclusive; Pol kappa inh-1: inconclusive; Pol iota inh: inconclusive; POLI cherry-pick: 42*; Pol eta inh-2: 48*

What do the screens show for `Cc1ccccc1NC(=O)c1ccccc1OCC(=O)Nc1ccc(Br)cc1`?
FEN1 inhibitor: -25%; Pol kappa inh-1: -13%; Pol iota inh: 11%

Results for COc1ccccc1-c1nccc(Nc2ccc(F)cc2)n1 ?
Pol kappa inh-1: -4%[60.1 µM]

How did CCCCn1c(N)c(N(CCOC)C(=O)c2cc(-c3ccco3)nc3ccccc23)c(=O)[nH]c1=O do in these assays?
WRN helicase inh: inconclusive; FEN1 inhibitor: -19%; Pol eta inh-1: 11µM*; Pol kappa inh-1: 89µM*; Pol iota inh: 20µM*; POLI cherry-pick: inconclusive; Pol eta inh-2: inconclusive

What do the screens show for `Cc1ccccc1NS(=O)(=O)c1ccc2[nH]cc(C(=O)NCCc3ccccc3)c(=O)c2c1`?
FEN1 inhibitor: 6%; Pol eta inh-1: 32µM*; POLB inh: 45µM*; Pol kappa inh-1: -9%[60.1 µM]; Pol iota inh: inconclusive; POLI cherry-pick: inconclusive; Pol eta inh-2: 48*

Results for Cc1ccc(S(=O)(=O)/N=C2\C=C(Nc3cccc(C(=O)O)c3)C(=O)c3ccccc32)cc1 ?
WRN helicase inh: 8%; FEN1 inhibitor: inconclusive; Pol eta inh-1: 32µM*; POLB inh: inconclusive; Pol kappa inh-1: 3%; Pol iota inh: 4µM*; POLI cherry-pick: 75*; Pol eta inh-2: 48*

What do the screens show for `CCCCSCc1ccc(C(=O)O)o1`?
WRN helicase inh: -8%; FEN1 inhibitor: 6%; Pol eta inh-1: -7%; POLB inh: 6%; Pol kappa inh-1: 0%; Pol iota inh: -11%

What do the screens show for `O=C(N/N=C/c1cccn1-c1cccc(C(=O)O)c1)Nc1ccccc1`?
WRN helicase inh: -15%[11.6 µM]; FEN1 inhibitor: 2%; Pol eta inh-1: 7.9µM*; POLB inh: 28µM*; Pol kappa inh-1: 79µM*; Pol iota inh: inconclusive; POLI cherry-pick: 75*; Pol eta inh-2: 60*

What do the screens show for `O=C(O)c1ccc(Nc2c3ccccc3nc3ccccc23)cc1`?
WRN helicase inh: -9%; FEN1 inhibitor: -1%; Pol eta inh-1: -10%; POLB inh: -2%; Pol kappa inh-1: -14%; Pol iota inh: 111%

What do the screens show for `O=c1cc(-c2ccc(O)cc2)oc2c(O)c(O)c(O)c(O)c12`?
WRN helicase inh: 7.1µM*; FEN1 inhibitor: 20µM*; Pol eta inh-1: 1.6µM*; POLB inh: 2.2µM*; Pol kappa inh-1: 10µM*; Pol iota inh: 10µM*; PGK validate: 0.92µM*; POLI cherry-pick: 7.5*; Pol kappa inh-2: 4.7*; Pol eta inh-2: 5.4*

How did O=C(COC(=O)c1ccc(OC(F)(F)F)cc1)Nc1ncccn1 do in these assays?
WRN helicase inh: inconclusive; FEN1 inhibitor: -1%; Pol eta inh-1: 18µM*; Pol kappa inh-1: inconclusive; Pol iota inh: inconclusive; POLI cherry-pick: 60*; Pol kappa inh-2: inconclusive; Pol eta inh-2: 76*

Results for CCN(CC)CC(C)CNC(=O)c1cc(-c2ccc(Br)s2)nc2ccccc12 (stereo unspecified) ?
FEN1 inhibitor: inconclusive; Pol eta inh-1: 5%; POLB inh: -27%; Pol kappa inh-1: -9%; Pol iota inh: -6%

Results for N#C/C(=C/c1cccn1-c1cccc(C(=O)O)c1)c1ccc(Cl)cc1 ?
WRN helicase inh: -10%[11.6 µM]; FEN1 inhibitor: 7%; Pol eta inh-1: 50µM*; POLB inh: 8.9µM*; Pol kappa inh-1: inconclusive; Pol iota inh: 20µM*; POLI cherry-pick: 75*; Pol kappa inh-2: 75*; Pol eta inh-2: inconclusive

How did C/C(N)=C(/C#N)C(=O)CSc1nnc(Nc2c(C)cccc2C)s1 do in these assays?
WRN helicase inh: inconclusive; FEN1 inhibitor: -19%; Pol eta inh-1: 18µM*; POLB inh: inconclusive; Pol kappa inh-1: 79µM*; Pol iota inh: inconclusive; POLI cherry-pick: inconclusive; Pol eta inh-2: 48*

Bioassay records: PubChem, National Center for Advancing Translational Sciences (NCATS)
